IL1B secr inh: inhibitors of inflammasome signaling (IL-1 beta secretion). activity change, % at 57.5 µM. THP-1 LPS/ATP IL-1B secretion, AlphaLISA, 16 h; hits give low values. 360,000 compounds, 4.7% hits; in the data active means activity change below about -50%; inconclusive means mostly about -30% to -49%
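THP-1 cells pretreated 1 hr with compounds (up to 57.5 uM final), then stimulated with LPS (250 ng/mL final) plus ATP (1.25 mM final); secreted IL-1B measured by AlphaLISA after 16 hr, decreased signal indicating inhibition.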
RORg inh: inhibitors of mouse ROR gamma transcriptional activity | Potency, µM (titrated, usually from 53.6 µM), for the others: at the top dose activity change, negative = inhibition, hits mostly inhibitors | P51450 | 310,000 compounds, 5.4% hits | Drosophila S2 Gal4-RORgamma UAS-luciferase reporter, 20 h | AID 2551; further: potency means the concentration at half of the fitted maximal effect; nearly all actives have a fitted effect of over 60% in size
Target sequence (P51450 whole entry, looked up, the tested form may be a part): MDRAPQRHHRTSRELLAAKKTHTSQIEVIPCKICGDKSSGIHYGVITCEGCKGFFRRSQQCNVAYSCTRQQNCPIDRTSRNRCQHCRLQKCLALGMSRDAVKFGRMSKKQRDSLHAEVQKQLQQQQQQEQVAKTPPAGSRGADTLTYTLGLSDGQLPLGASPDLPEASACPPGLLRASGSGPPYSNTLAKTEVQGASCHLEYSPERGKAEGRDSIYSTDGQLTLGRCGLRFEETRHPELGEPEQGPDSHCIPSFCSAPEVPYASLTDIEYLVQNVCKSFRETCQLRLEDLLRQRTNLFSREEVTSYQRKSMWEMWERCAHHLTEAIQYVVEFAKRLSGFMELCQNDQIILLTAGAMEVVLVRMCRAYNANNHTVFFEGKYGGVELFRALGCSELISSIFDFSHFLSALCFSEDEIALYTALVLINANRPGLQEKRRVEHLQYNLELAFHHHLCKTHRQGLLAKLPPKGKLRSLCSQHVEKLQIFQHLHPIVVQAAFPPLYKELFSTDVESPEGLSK
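ROR gamma transcriptional activity was tracked as Gal4-UAS luciferase output in stably transfected Drosophila Schneider cells, with compound added 1 hr before 700 uM copper sulfate induction and a 20 hr ambient-temperature incubation.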
DT40 TDP1 no CPT: qHTS for Inhibitors of human tyrosyl-DNA phosphodiesterase 1 (TDP1): qHTS in cells in absence of CPT; DT40 Tdp1-/- hTDP1 cells, no CPT, ATP luminescence, 48 h; Potency, µM (titrated, usually from 46.2 µM), for inactives: at the top dose activity change, negative = growth inhibition, actives largely listed as inhibitors; 420,000 compounds, 15% hits; further: potency means the concentration at half of the fitted maximal effect; nearly all actives have a fitted effect of over 55% in size
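Camptothecin absent (DMSO only). Human TDP1-complemented DT40 knockout cells, 400 cells/well, 37 °C for minimum 48 hr; ATP measured via CellTiter-Glo, 30 min dark incubation, luminescence.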
VP16 counter: Gal4-VP16 reporter inhibition counter-screen | Drosophila S2 Gal4-VP16 UAS-luciferase, luminescence, 20 h | Potency, µM (doses to about 53.6 µM), inactives show top-dose activity, negative = inhibition, usual class: inhibitors | 310,000 compounds, 3.5% hits | AID 2546;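 further: Gal4-VP16 expression switched on by copper sulfate through the metallothionein promoter; potency means the concentration at half of the fitted maximal effect; nearly all actives have a fitted effect of over 50% in size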
ELG1 repair inh: ELG1-dependent DNA repair inhibition; Potency, µM (titrated, usually from 46.1 µM), for inactives: at the top dose activity change, negative = inhibition, most hits filed as inhibitors; AID 504467; HEK293T ELG1-luciferase reporter, luminescence, 16 h; DNA damage induced by 5-fluorouridine; 330,000 compounds, 2.3% hits; further: potency means the concentration at half of the fitted maximal effect; nearly all actives have a fitted effect of over 55% in size
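Luminescence from the luciferase reporter, measured 30 min after ONE-Glo reagent at room temperature, was the read-out. Beforehand, 2,000 cells per well were exposed for 16 hr at 37 °C to 5-fluorouridine together with compound or vehicle.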
TDP1 cell CPT: DT40-hTDP1 cell growth loss with CPT; AID 686979; chicken DT40 Tdp1-/-;hTDP1 cells + 20 nM CPT, ATP luminescence, 48 h; Potency, µM (highest dose often 46.2 µM), inactives show at the top dose activity change, negative = growth inhibition, hits mostly inhibitors; 420,000 compounds, 12% hits; further: potency means the concentration at half of the fitted maximal effect; nearly all actives have a fitted effect of over 55% in size
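Cell growth measured by CellTiter-Glo luminescence after a minimum 48 h, 37 C compound exposure with 20 nM CPT in Tdp1-knockout DT40 cells stably expressing hTDP1, seeded 400/well; qHTS titration format.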
* = called active by the depositor; ? = inconclusive; nt = no result shown; [ ] = remark or other dose. The list is not random: actives were taken first. Their share in the collection is about 21%. Unless noted, the call rests on the fitted dose curve; in most records, active means well fitted curve in the direction sought with a large enough effect; inconclusive means small, poorly fitted or top-dose-only effect, or another doubt; inactive means no such curve, though single readings can be large; an effect the other way counts as inactive or inconclusive. On the % scale 0 is the no-effect control and ±100 the full control effect.

SMILES | IL1B secr inh | RORg inh | DT40 TDP1 no CPT | VP16 counter | ELG1 repair inh | TDP1 cell CPT
Fc1cccc(CCN2C(=S)NC[C@@H]2Cc2ccccc2)c1 | 0 | 2.2µM* | ? | 7.1µM* | -5% | 21µM*
CCOC(=O)C1=C(CC)Nc2ccccc2N=C1NC(=O)c1cc(C)on1 | 0 | nt | ? | nt | -8% | -23%
COc1cc(/C=C2/SC(=S)N(CC(=O)NNC(=O)c3ccc(F)cc3)C2=O)cc(OC)c1OC | -1 | nt | -4% | nt | nt | -27%
CN(c1ccccc1)S(=O)(=O)c1cccc(NC(=O)CSc2nnc(N)s2)c1 | -3 | ? | 8.2µM* | ? | ? | 8.2µM*
CC(C)(C#N)Cc1cc(CC(C)(C)C#N)cc(C(C)(C)C)c1 | 23 | 14% | -14% | 11% | -19% | -12%
O=C1CC2CCCC(C1)S2=O (stereo not drawn) | -23 | nt | 4% | nt | nt | 2%
CC(C)Oc1cccc(C(=O)NC(=S)Nc2cccc(C(F)(F)F)c2)c1 | -9 | 6.3µM* | ? | ? | 1% | ?
CC(=O)Nc1ccc(/C=N/NC(=S)NC(C)C)cc1 | 14 | 16µM* | -28% | -17% | 15% | ?
Cc1cc(/C=N/n2cnnc2)c(C)n1-c1ccc2c(c1)OCO2 | -1 | 37% | -23% | 1% | -16% | ?
CN(C)CCNC(=O)c1ccccc1-c1cc2ccccc2c(=O)o1 | -3 | 13% | 6% | -5% | 1% | 5%
O=C(COc1ccc(C(=O)c2ccc(F)cc2)cc1)Nc1cccc(S(=O)(=O)N2CCOCC2)c1 | ? | nt | 12µM* | nt | 23µM* | 23µM*
O=C(O)Cn1ncn(-c2ccc(OC(F)(F)F)cc2)c1=O | 16 | -1% | 0% | -9% | 0% | 4%
COc1ccc(-n2nc(C(=O)N3CCN(c4cccc(C)c4C)CC3)c3c4ccccc4n(C)c3c2=O)cc1Cl | nt | nt | -10% | nt | nt | 11%
CCCCN(C(=O)c1ccc(C)c(S(=O)(=O)N2CCOCC2)c1)c1c(N)n(CCCC)c(=O)[nH]c1=O | 20 | nt | -11% | nt | 5% | ?
Cc1nc2ccccc2c(=O)n1/N=C/c1cn(-c2ccccc2)nc1-c1cccs1 | 1 | ? | 21µM* | -8% | ? | ?
O=C1NC[C@H](CCCCN2C[C@H](Cc3ccccc3)N(CCC3CCCCC3)C(=O)C2=O)N(CCc2ccc(O)cc2)C1=O | -9 | nt | -19% | nt | nt | 1%
COC(=O)c1c(NC(=O)CN2C(=O)NC3(CCCCC3C)C2=O)sc2c1CCC2 (stereo not drawn) | -52* | nt | ? | nt | ? | ?
CC(C)CC(=O)Nc1ccc2c(c1)oc1ccccc12 | 4 | -36% | ? | -20% | ? | ?
O=C(Nc1ccccc1N1CCN(C(=O)c2ccc(Cl)cc2)CC1)c1ccc(Br)cc1 | -16 | 6% | -2% | -8% | ? | ?
CN1CCN(c2ncc3ncc(=O)n(CCc4ccccc4)c3n2)CC1 | nt | -21% | 2% | -3% | nt | 4%
O=C(Nc1nnc(Cc2ccccc2)s1)c1ccco1 | 1 | ? | -6% | 23% | ? | -7%
c1coc(CNc2nc(N3CCCCC3)nc3ccccc23)c1 | -58* | 1% | 18µM* | ? | -16% | 26µM*
Cc1cc(C)c2nc(N(CCCN(C)C)C(=O)c3ccc4c(c3)OCCO4)sc2c1 | -79* | nt | 16µM* | nt | 16% | 13µM*
COC(=O)[C@@]12CCCN1[C@H](c1ccc(-c3ccc4c(c3)OCO4)cc1)[C@H]1C(=O)N(C)C(=O)[C@H]12 | 8 | nt | ? | nt | 2% | ?
O=C(NCCCNC(=O)c1ccc(Cl)cc1Cl)c1ccco1 | -5 | -3% | -13% | 1% | -3% | -8%
SMILES | IL1B secr inh | RORg inh | DT40 TDP1 no CPT | VP16 counter | ELG1 repair inh | TDP1 cell CPT
Cc1ccc(NC(=O)c2oc3ccc(S(=O)(=O)N4CCC5(CC4)OCCO5)cc3c2C)c(C)c1 | nt | nt | 6.5µM* | nt | nt | 8.2µM*
C=CCc1cccc(/C=N/NC(=O)c2ccccc2OC)c1O | 178 | 0.5µM* | ? | 1.3µM* | ? | ?
COc1cccc(CN2CCC(n3cc(C(=O)N4CCCCC4)nn3)CC2)c1OC | nt | nt | -10% | nt | nt | 3%
CCCCCCn1c(COc2ccccc2F)nnc1SCC(=O)N1c2ccccc2NC(=O)C1(C)C | -57* | ? | 16µM* | ? | ? | 23µM*
CC(C)c1ccccc1OCCCCCN1CCOCC1 | -3 | nt | -7% | nt | nt | 1%
c1ccc(-c2csc(NNC3=NCCCCC3)n2)cc1 | -13 | ? | 1.8µM* | ? | ? | 2.1µM*
CCN1CCN(CCCNC(=O)CCC(=O)N2CCOc3ccc(Cl)cc32)CC1 | -15 | -34% | 8% | 7% | 11% | 1%
Cn1nc(C(C)(C)C)cc1C(=O)Sc1cccc(Br)c1 | -81* | ? | 10µM* | -18% | 0% | 3.7µM*
COc1cc(OC)c(OC)cc1/C=C/C(=O)OCC(=O)Nc1c(C)n(C)n(-c2ccccc2)c1=O | -15 | nt | 1µM* | nt | nt | ?
Cc1cc(C(=O)NCC2CCC3(CCN(Cc4cccc(F)c4F)CC3)O2)n(C)n1 (stereo not drawn) | nt | nt | 12µM* | nt | nt | 21µM*
Cc1csc(NC(=O)c2ccc3nc[nH]c3c2)n1 | -12 | ? | 23µM* | ? | ? | ?
Cc1cccc(C)c1NC(=O)C1(C)CSCC(=O)N1CCc1ccc(O)cc1 (stereo not drawn) | 8 | nt | 3% | nt | nt | 24%
COc1ccc(CCNc2ncnc3c2nnn3C)cc1 | nt | nt | 21µM* | nt | nt | 16µM*
CCSc1nnc(-c2sc3nnc(-c4ccccc4)c(-c4ccccc4)c3c2N)o1 | ? | 16% | 23µM* | 2% | ? | 13µM*
O=C(NCC(c1cccnc1)N1CCc2ccccc21)C(=O)Nc1ccccc1F (stereo not drawn) | nt | nt | ? | nt | nt | 7.3µM*
Clc1cccc(CSc2nnc(-c3ccccn3)n2Cc2ccco2)c1 | -19 | ? | 16µM* | ? | ? | 16µM*
COc1ccccc1NC(=O)CN1CCC(c2nc3ccc(C)cc3[nH]2)CC1 | 4 | 4% | -5% | 1% | -9% | -7%
COc1ccc(CN2CCC3(CCC(CNC(=O)c4ccco4)O3)CC2)c(OC)c1C (stereo not drawn) | nt | nt | -28% | nt | nt | -4%[9.04 µM]
COC(=O)C(C(=O)OC)c1ncccc1NS(=O)(=O)c1ccc(C)cc1 | 2 | nt | -14% | nt | nt | 8%
